In PubChem BioAssay one finds growth inhibition, inhibition and outcome data, which are given here for four molecules.

Values without a mark were called inactive. For some assays here: Potency and affinity values are given separately. Calls of active or inactive are those of the source. Unless noted, no rule for the calls is given here.

Test [1] in a line: antimalarial activity against Dd2 strain (AID 2302;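 active = growth inhibition above 50% at the single 2 µM test dose, taken to imply half-maximal potency below 2 µM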;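 also: 0% = DMSO untreated growth and 100% = chloroquine plus artemisinin killed control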). Conditions: P. falciparum Dd2 in RBCs, LDH growth readout, 72 h; at 2 µM; hits give high values.
A short description of test [2]: HepG2 cytotoxicity, primary screen, cytotoxicity control for P. falciparum antimalarial project, cell-based, ATP luminescence (AID 2303;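 active = inhibition above 50%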;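 also: 0% = DMSO wells and 100% = digitonin-killed cells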). Conditions: HepG2 viability, 24-48 h, at 10 µM, hits give high values.
In test [3] the target is L-lactate dehydrogenase (Plasmodium falciparum (isolate CDC / Honduras)) (UniProt Q27743). The test is described as follows: PfLDH activity inhibition – cell lysate, 3D7 strain, counter-screen for P. falciparum growth inhibition project (AID 2304).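 Also: 0% = vehicle and 100% = reference inhibitor.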 Conditions: P. falciparum 3D7 crude extract, LDH APAD/NBT absorbance; at 2 µM; hits give high values. For orientation: A counterscreen serves to expose hits that act by an unwanted route or on another target.
L-lactate dehydrogenase (Plasmodium falciparum (isolate CDC / Honduras)), sequence (Q27743 whole entry, looked up): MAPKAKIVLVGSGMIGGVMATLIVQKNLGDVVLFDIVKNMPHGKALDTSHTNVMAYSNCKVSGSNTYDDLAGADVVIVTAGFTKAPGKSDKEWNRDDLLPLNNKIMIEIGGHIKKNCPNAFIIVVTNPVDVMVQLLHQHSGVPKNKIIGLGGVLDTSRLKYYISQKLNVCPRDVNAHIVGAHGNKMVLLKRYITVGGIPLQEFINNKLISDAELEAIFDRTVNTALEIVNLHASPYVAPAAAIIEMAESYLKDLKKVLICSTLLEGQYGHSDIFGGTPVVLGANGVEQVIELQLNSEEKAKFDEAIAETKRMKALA

Test [4] is described as follows: inhibition of 3D7 malaria parasite growth – strain 3D7 (AID 2306).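 Also: 0% = DMSO wells and 100% = chloroquine plus artemisinin control wells.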 Conditions: P. falciparum 3D7 erythrocytic growth, LDH absorbance, 72 h; at 2 µM; hits give high values.
The target of test [5] is Calcium-dependent protein kinase 1 (Plasmodium falciparum (isolate 3D7)) (UniProt P62344). Description: PfCDPK1 kinase inhibitors, biochemical, TCAMS library (AID 1159585; cut-off not given, nearly all actives have IC50 up to about 0.98 µM;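 also: inhibitors leave more ATP so luminescence rises with inhibition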). Conditions: recombinant PfCDPK1, Kinase-Glo ATP depletion luminescence. Background: Kinase-Glo reads ATP consumption through a luciferase reaction.
Calcium-dependent protein kinase 1 (Plasmodium falciparum (isolate 3D7)), sequence (P62344 whole entry, looked up): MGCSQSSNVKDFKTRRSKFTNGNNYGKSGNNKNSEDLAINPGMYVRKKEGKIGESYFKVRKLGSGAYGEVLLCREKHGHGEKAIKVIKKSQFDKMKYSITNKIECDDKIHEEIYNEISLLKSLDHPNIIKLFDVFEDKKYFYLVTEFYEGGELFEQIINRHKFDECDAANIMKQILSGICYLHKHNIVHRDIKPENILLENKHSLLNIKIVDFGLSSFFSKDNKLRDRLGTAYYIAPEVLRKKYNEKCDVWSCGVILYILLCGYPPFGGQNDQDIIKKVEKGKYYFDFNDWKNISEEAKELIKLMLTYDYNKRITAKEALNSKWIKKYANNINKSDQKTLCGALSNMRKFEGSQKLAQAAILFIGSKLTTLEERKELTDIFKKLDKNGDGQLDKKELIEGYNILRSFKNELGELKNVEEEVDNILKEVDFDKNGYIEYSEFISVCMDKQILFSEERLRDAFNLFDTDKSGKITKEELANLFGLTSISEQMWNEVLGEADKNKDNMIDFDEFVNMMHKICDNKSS
Test [6] deals with Plasmodium falciparum protein kinase 6 (PK6, PF3D7_1337100) (UniProt Q8IDW1). The test is described as follows: PfPK6 kinase inhibitors, biochemical, TCAMS library (AID 1159586). Conditions: recombinant PfPK6, Kinase-Glo ATP depletion luminescence.
Plasmodium falciparum protein kinase 6 (PK6, PF3D7_1337100), sequence (Q8IDW1 1-305): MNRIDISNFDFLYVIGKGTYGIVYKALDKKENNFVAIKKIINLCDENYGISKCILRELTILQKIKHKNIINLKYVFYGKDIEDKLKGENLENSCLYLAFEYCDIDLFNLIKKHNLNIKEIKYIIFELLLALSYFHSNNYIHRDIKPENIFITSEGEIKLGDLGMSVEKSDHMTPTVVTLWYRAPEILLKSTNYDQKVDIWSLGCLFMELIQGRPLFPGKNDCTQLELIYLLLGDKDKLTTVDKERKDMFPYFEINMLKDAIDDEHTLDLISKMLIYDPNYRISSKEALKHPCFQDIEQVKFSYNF
In test [7] the target is Protein kinase 7 (PK7), Plasmodium falciparum 3D7 (PF3D7_0213400) (UniProt Q7YTF7). The test is described as follows: inhibition of Plasmodium PK7 catalytic activity – biochemical, TCAMS antimalarial set, Kinase-Glo luminescence (AID 1159587). Conditions: recombinant PfPK7, Kinase-Glo ATP depletion luminescence.
Protein kinase 7 (PK7), Plasmodium falciparum 3D7 (PF3D7_0213400), sequence (Q7YTF7 1-343): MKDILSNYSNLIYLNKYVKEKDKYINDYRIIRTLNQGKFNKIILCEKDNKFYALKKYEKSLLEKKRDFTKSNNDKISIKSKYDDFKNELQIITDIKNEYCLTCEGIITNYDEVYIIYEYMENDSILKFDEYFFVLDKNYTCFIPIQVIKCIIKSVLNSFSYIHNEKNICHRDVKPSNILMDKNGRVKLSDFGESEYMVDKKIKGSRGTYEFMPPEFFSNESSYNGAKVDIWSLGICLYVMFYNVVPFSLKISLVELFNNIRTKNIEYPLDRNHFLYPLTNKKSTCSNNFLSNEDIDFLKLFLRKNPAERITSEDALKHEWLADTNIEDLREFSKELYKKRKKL
In test [8] the target is Calcium-dependent protein kinase 4 (Plasmodium falciparum (isolate 3D7)) (UniProt Q8IBS5). The test is described as follows: PfCDPK4 kinase inhibitors, biochemical, TCAMS library (AID 1159588; cut-off not given, nearly all actives have IC50 up to about 0.91 µM). Conditions: recombinant PfCDPK4, Kinase-Glo ATP depletion luminescence.
Calcium-dependent protein kinase 4 (Plasmodium falciparum (isolate 3D7)), sequence (Q8IBS5 whole entry, looked up): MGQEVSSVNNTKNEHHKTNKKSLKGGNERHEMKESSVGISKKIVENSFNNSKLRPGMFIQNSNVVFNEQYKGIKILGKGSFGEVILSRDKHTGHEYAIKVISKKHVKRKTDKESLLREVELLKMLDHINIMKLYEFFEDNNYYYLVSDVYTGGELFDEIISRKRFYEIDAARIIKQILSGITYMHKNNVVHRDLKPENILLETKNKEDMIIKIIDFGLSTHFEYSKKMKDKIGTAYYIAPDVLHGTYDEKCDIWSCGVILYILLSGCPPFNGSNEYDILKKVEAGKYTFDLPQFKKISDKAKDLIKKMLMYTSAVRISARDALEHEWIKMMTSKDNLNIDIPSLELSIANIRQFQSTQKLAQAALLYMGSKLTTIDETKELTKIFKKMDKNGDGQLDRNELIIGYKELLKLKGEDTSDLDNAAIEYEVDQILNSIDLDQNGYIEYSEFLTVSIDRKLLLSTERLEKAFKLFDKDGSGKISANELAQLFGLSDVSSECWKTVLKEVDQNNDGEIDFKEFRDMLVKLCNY

As to `O=S(=O)(NCCN1CCCC1)c1ccc(-c2ccc(CN3Cc4ccccc4C3)cc2)s1`, the figures for the growth inhibition in test [1] and in test [4] were 18% and 89% (active), respectively. Moreover, the inhibition in test [2] was 19%; in test [3], 5%. Besides, the result in test [5], in test [6], in test [7] and in test [8] was inactive.
With `O=C(Nc1ccc(Oc2ccccc2)cc1)N(CCN1CCCC1)Cc1ccc(-c2ccc(CN3CCNCC3)cc2)cc1`, the values for the growth inhibition in test [1] and in test [4] were 90% (active) and 88% (active), respectively. In addition, the figures for the inhibition in test [2] and in test [3] were 48% and -2%, respectively. The outcome in test [5], in test [6], in test [7] and in test [8] was inactive.
Regarding `COc1ccc(NC(=O)C2c3ccccc3C(=O)N(C3CCCC3)C2c2cccs2)cc1` (configuration not stated), the values for the growth inhibition in test [1] and in test [4] were 75% (active) and 93% (active), respectively. Besides, the inhibition in test [2] is 0%; in test [3], -1%. For the same molecule, the result in test [5], in test [6], in test [7] and in test [8] was inactive.
For the molecule `COc1cc(NC(=O)/C=C/c2cc(F)cc(F)c2F)cc(OCCN2CCC(O)(c3ccccc3)CC2)c1`, the results for the growth inhibition in test [1] and in test [4] were 82% (active) and 103% (active), respectively. The inhibition in test [2] is 54% (active); in test [3], 6%. In addition, the result in test [5], in test [6], in test [7] and in test [8] was inactive.

What is called inhibition is the change of the read-out against control, counted positive when it falls.
